Arbovirus anti: antivirals against arbovirus infection, primary screen, cell-based, full library, 10K replicate subset; arbovirus infection cell-based antiviral screen; inhibition, % at 10 µM; 200,000 compounds, 0.37% hits; AID 1251, 2008; in the data active = inhibition above about 30%
p97 ATPase inh: inhibitors of human p97 ATPase, primary screen, biochemical | Transitional endoplasmic reticulum ATPase (Homo sapiens), P55072 | inhibition, % at 8 µM | recombinant p97 ATPase, Kinase-Glo ATP luminescence, 3 h | AID 1481, 2009 | 220,000 compounds, 0.42% hits; in the data active = inhibition above about 15%;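 also: 0% = DMSO vehicle and 100% = wells lacking enzyme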
DTT redox prof: compounds producing H2O2 with reducing agent – biochemical, NIH compound library profiling, artefact control for MLSCN library redox annotation, primary screen; 200,000 compounds, 0.03% hits; activation, % at 10 µM; DTT-dependent redox cycling H2O2, phenol red/HRP absorbance; 100% = 100 µM peroxide control, 0% = buffer; AID 878, 2007;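 active = activation of at least 50% relative to the plate's high and low controls in the primary single-dose screen; inactive = activation below 50%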;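 also: compound incubated with DTT at 0.8 mM final as the reducing agent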
S1P3 antagonist: S1P3 receptor antagonists, primary screen, cell-based. Sphingosine 1-phosphate receptor 3 (Homo sapiens), Q99500. CHO S1P3 NFAT-BLA reporter, FRET fluorescence, antagonist mode. inhibition, % at 4.98 µM. 170,000 compounds, 0.27% hits. AID 485, 2006;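 active = inhibition above the plate cutoff, the mean inhibition of test wells on that plate plus 3 SD, cut at about 28% in these data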;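 also: cells challenged with S1P at its EC80 of 0.8 µM; blue over green emission ratio from cleaved BLA substrate after 4 h stimulation; 0% = S1P-stimulated wells and 100% = unstimulated DMSO-only wells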
Target sequence (Q99500 whole entry, looked up): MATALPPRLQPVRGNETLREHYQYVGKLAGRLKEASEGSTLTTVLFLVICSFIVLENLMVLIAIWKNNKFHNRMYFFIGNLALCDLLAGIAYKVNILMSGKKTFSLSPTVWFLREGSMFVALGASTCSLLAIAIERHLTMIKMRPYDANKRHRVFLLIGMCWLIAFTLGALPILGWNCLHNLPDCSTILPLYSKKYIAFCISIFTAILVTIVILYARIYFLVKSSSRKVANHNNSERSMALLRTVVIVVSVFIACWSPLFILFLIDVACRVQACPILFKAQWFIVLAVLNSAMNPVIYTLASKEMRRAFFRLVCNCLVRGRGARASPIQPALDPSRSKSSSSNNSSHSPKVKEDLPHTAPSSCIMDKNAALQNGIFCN
S1P4 antag: S1P4 receptor antagonists, primary screen, cell-based. Sphingosine 1-phosphate receptor 4 (Homo sapiens), O95977. S1P4-expressing cells, antagonist mode, reporter read-out. inhibition, % at 4.98 µM. 220,000 compounds, 0.26% hits. AID 1510, 2009; in the data active = inhibition above about 29%;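 also: 0% = wells stimulated with agonist and 100% = vehicle wells without agonist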
S1P4 ag: S1P4 receptor agonists, primary screen, cell-based; AID 1509, 2009; activation, % at 4.98 µM; S1P4-expressing cell line, agonist reporter assay; 220,000 compounds, 0.35% hits; in the data active = activation above about 11%;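 also: 0% = DMSO vehicle and 100% = reference agonist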
Starred values were filed as active, the others as inactive; x = no result given; ! = a repeat was not active. Most compounds without a hit are left out; they make up all but 1.6% or so of the library.

SMILES	Arbovirus anti	p97 ATPase inh	DTT redox prof	S1P3 antagonist	S1P4 antag	S1P4 ag
O=C(O)CCc1nnc(SCC(=O)Nc2cccc(C(F)(F)F)c2)[nH]c1=O	4	2	-2	6	-14	0
Nc1ccn([C@@H]2O[C@H](CO)[C@@H](O)C2O)c(=O)n1 (stereo partly specified)	-12	3	x	-1	5	0
Cc1ccc(C)c(NC(=O)Cn2nnc(-c3ccc(N4CCOCC4)cc3)n2)c1	-5	1	0	-16	-18	1
COc1ccc(NC(=O)/C(Cl)=C(/Cl)S(=O)Cc2ccccc2Cl)cn1 (stereo unspecified)	-34	15*	0	47*	102*	-6
CCCNC(=O)c1cccc(C(F)(F)F)c1	-9	0	-5	x	-2	0
O=C(C#Cc1ccccc1)c1cccc([N+](=O)[O-])c1	-36	15*	-2	x	11	1
COc1ccc(/C=C/c2nc(-c3ccccc3O)n[nH]2)cc1OC	30*	4	0	-6	3	-2
CCCSc1cc(N2CCOCC2)nc(-c2ccccc2Cl)n1	4	0	0	x	6	1
Cc1nc(CSc2ccc(Cl)cc2)cc(NCc2ccccc2)n1	-12	-2	0	x	-15	-5
Cc1ccc(N=C2NC(=O)/C(=C/c3cccn3C)S2)cc1C	x	-1	x	4	-1	1
O=C(O)c1ccccc1-c1ccccc1C(=O)NCc1cccc(C(F)(F)F)c1	0	-1	0	-5	6	0
CCC(=O)N1c2ccccc2-c2nnc(SC)nc2OC1c1ccc(N(C)C)cc1 (stereo unspecified)	4	7	1	-44	-9	220*
CC(C)Oc1nc(-c2ccc(Cl)cc2)nc2ccccc12	x	-6	x	-4	-3	0
CCCCn1c(SCC(=O)N2CCN(c3ccccc3)CC2)nc2ccsc2c1=O	34*	2	0	x	3	0
S=C(Nc1ccccc1)Nc1ccccc1Br	x	6	x	9	0	0
Cc1ccc(Nc2nc(N)c([N+](=O)[O-])c(N3CCC(C)CC3)n2)cc1C	-36	-2	-1	-16	-2	1
O=C(CSc1nnc(-c2ccc(F)cc2)c2ccccc12)Nc1ccccc1Cl	15	2	1	-12	5	1
CS(=O)(=O)N(CC(=O)N1CCCC1)Cc1ccc(Cl)cc1	5	3	0	-6	-6	1
Cc1nc2c(-c3ccccc3)c(C)nn2c(SCC(N)=O)c1Cc1ccccc1	x	1	x	0	-1	1
COCCCNCC1C(Oc2ccc(Cl)cc2)C(=O)N1c1ccccc1C (stereo unspecified)	49*	-6	0	0	-17	2
Cc1nc2scc(-c3ccc(Cl)cc3)c2c(=O)o1	8	-8	0	x	-6	4
CC1CN(S(=O)(=O)c2ccc(C(=O)Nc3nnc(-c4ccc5c(c4)CCCC5)o3)cc2)CC(C)O1 (stereo unspecified)	-21	-4	-1	84*	-17	-1
CNc1nc(OC)nc(N2CCOCC2)n1	1	-1	0	66*	-6	3
O=C1CC(NCCC2=CCCCC2)C(=O)N1c1cccc(Cl)c1Cl (stereo unspecified)	-3	2	-4	x	13	0
O=C(O)c1ccc(-c2nc(-c3ccc(Cl)cc3Cl)cs2)cc1	13	3	0	8	-1	2
SMILES	Arbovirus anti	p97 ATPase inh	DTT redox prof	S1P3 antagonist	S1P4 antag	S1P4 ag
CN(CC(O)Cn1c2ccccc2c2ccccc21)S(C)(=O)=O (stereo unspecified)	2	-3	0	-3	3	2
Cc1nnc(N2CCN(c3ccccc3)CC2)c2nn(-c3ccccc3F)c(C)c12	x	-2	-2	x	-13	-3
COc1ccc(C(=O)O)cc1NC(=S)NC(=O)c1ccc(-c2ccc(Cl)cc2)o1	50*	4	2	-17	10	-2
CC(C)C(=O)Nc1nnc(SCC(=O)N2c3ccccc3CC2C)s1 (stereo unspecified)	39*	-2	2	x	-10	2
O=C(Nc1ccccc1C(=O)O)c1ccc(Br)c(S(=O)(=O)NCc2ccccc2)c1	31*	6	0	-9	-14	2
O=C(CCl)N=c1sccn1Cc1cccc2ccccc12	31*	0	0	5	9	1
O=c1c2ccccc2n(CC(O)CN2CCCCC2)c2ccccc12 (stereo unspecified)	x	6	x	-9	-24	7
CCOC(=O)Cc1nnc(NC(=O)c2ccccc2OCC)s1	78*	-6	-1	x	-17	2
COc1ccc(S(=O)(=O)N2CCC(C(=O)NCC3CCCO3)CC2)cc1 (stereo unspecified)	15	0	0	x	-4	3
CCCc1cc(=O)[nH]c(SCC(=O)CSc2nc(CCC)cc(=O)[nH]2)n1	19	0	0	-26	-28	2
O=C(O)C1Nc2c(O)cc(Cl)c([N+](=O)[O-])c2C2C=CCC12 (stereo unspecified)	23	54*	0	-13	10	1
Cc1ccc(-n2c(C)cc(C)c(C#N)c2=O)cc1C	5	5	0	3	4	1
Cc1cc(C)nc(SC2=CS(=O)(=O)c3ccccc32)n1	-9	-4	1	9	-5	-2
CCOc1ccccc1Nc1ncnc2c1cnn2-c1ccccc1	1	x	x	113*	x	x
Cc1ccccc1NC(=O)CSc1nc2c(c(-c3ccco3)c1C#N)CCCC2	-4	2	1	79*	-1	2
Nc1c(-c2ccccc2)c(CSc2nc3ccccc3[nH]2)nn1-c1cccc(Cl)c1	34*	1	0	15	-25	0
CC1=NOC(=O)/C1=C\c1ccc(-c2cccc(Cl)c2)o1	-34	1	1	x	2	1
Cc1ccc(C(=O)Nc2cccc(C(=O)NCc3ccco3)c2)cc1	-29	-4	-1	67*	8	1
O=C(CCCc1ccccc1)NCc1ccc(F)cc1	-4	3	0	4	-8	1
CC(=O)N(CCCc1ccc(C(C)(C)C)cc1)CCCN(C)C	-23	-3	0	9	-14	-1
CSc1ncc(Cl)c(C(=O)C(C#N)c2nc3c(C)cc(C)cc3c(=O)[nH]2)n1 (stereo unspecified)	41*	-1	-1	24	-29	0
Cc1nc(CS(=O)c2ccc(Cl)cc2)cc(NCc2ccc(Cl)cc2Cl)n1 (stereo unspecified)	85*	-10	0	x	-4	-1
